Source: PubChem BioAssay (National Center for Advancing Translational Sciences (NCATS))
The list is not random: actives were taken first. Their share in the collection is about 11%.
HEK cytotox – Cytotoxic Profiling in HEK 293 Cell Line of Diverse Libraries Using Quantitative High-Throughput Screening; HEK 293 viability, ATP luminescence (CellTiter-Glo), 48-72 h; AID 1345083, 2018; 94,000 tested, 6.6% active; Potency, µM (doses to about 115 µM), actives largely listed as inhibitors; further: nearly all actives have a fitted effect of over 60% in size
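qHTS cytotoxicity; HEK 293, 250 cells/well; compound pinned; 48 or 72 hr, 37 degree Celsius, 5% CO2, 95% humidity; CellTiter-Glo, 10 min RT; luminescence (ATP).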
NIH3T3 tox – Cytotoxic Profiling in NIH 3T3 Cell Line of Diverse Libraries Using Quantitative High-Throughput Screening | Potency, µM (series often up to 96.7 µM), hits mostly inhibitors | 94,000 tested, 4.3% active | AID 1345082, 2018 | NIH 3T3 viability, CellTiter-Glo ATP luminescence, 48-72 h; further: nearly all actives have a fitted effect of over 55% in size
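Luminescent ATP readout (CellTiter-Glo, 10 min RT) after 48 or 72 hr compound exposure of NIH 3T3 cells seeded at 400 cells/well in 1536-well format; quantitative HTS.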
hNpr1 antagonist – Natriuretic polypeptide receptor (hNpr1) antagonism - Primary qHTS; HEK293 hNpr1 GloSensor cGMP, ANP-stimulated luminescence; Potency, µM (titrated, usually from 46.3 µM), hits mostly inhibitors; 76,000 tested, 1.6% active; AID 1347048, 2019; calls by dose curve; further: nearly all actives have a fitted effect of over 60% in size
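Compound pre-incubated 30 min at room temperature on GloSensor-loaded HEK293 cells stably carrying hNpr1 and the pGS-40F cGMP biosensor. Stimulation uses hNppA at 0.1 nM final; luminescence is taken at baseline and 20 min post-agonist.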
FLuc inh – Firefly luciferase inhibition profiling of diverse chemical library using quantitative high-throughput screening | Luciferin 4-monooxygenase (Photinus pyralis), P08659 | purified P. pyralis luciferase, luminescence, biochemical | Potency, µM (series often up to 115 µM), most hits filed as inhibitors | 76,000 tested, 2.5% active; further: nearly all actives have a fitted effect of over 65% in size
Target sequence (P08659 whole entry, looked up): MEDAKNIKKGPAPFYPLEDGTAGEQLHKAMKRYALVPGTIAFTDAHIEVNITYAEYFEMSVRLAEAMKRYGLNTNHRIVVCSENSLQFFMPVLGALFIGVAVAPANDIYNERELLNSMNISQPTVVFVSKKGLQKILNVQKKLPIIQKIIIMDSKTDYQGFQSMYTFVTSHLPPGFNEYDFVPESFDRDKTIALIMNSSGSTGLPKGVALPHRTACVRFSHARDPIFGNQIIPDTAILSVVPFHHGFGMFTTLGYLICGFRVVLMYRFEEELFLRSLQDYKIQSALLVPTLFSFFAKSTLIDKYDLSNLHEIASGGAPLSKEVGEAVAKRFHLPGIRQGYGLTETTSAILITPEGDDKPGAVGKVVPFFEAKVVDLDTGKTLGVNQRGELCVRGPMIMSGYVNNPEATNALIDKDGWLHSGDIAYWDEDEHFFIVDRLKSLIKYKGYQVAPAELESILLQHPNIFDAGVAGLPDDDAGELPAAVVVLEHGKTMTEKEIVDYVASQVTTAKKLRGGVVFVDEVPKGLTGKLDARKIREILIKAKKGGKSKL
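Luminescence read by CCD imaging after purified firefly luciferase (10nM final) was added to substrate buffer holding 10uM D-luciferin and 10uM ATP, pH 7.5, pre-dosed with compound.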
A number is an active result; - = inactive; ? = inconclusive; . = no result shown; ! = a repeat was not active. Unless noted, the call rests on the fitted dose curve; in most records, active means well fitted curve in the direction sought with a large enough effect; inconclusive means small, poorly fitted or top-dose-only effect, or another doubt; inactive means no such curve, though single readings can be large; an effect the other way counts as inactive or inconclusive.

SMILES	HEK cytotox	NIH3T3 tox	hNpr1 antagonist	FLuc inh
O=C1[C@@H]2C[C@@H](CN2CC2CC2)Oc2ccccc2N1Cc1ccc(OC(F)(F)F)cc1	56.2µM	39.8µM	?	-
Cc1ccc(NC(=O)Nc2ccc(C)n(CC(=O)Nc3ccccc3)c2=O)cc1	-	-	-	0.79µM
Cc1cc(C)c(CNC(=O)c2nc(-c3ccc(CN(C)C)cc3)cc3c2ccn3C(C)C)c(=O)[nH]1	?	14.1µM	-	-
CN1CCC(NC(=O)Cc2c[nH]c3ncc(-c4ccccc4)cc23)CC1	?	?	-	-
CC(=O)N1CCCC(c2nc(-c3ccc4nc[nH]c4c3)no2)C1 (stereo not given)	-	-	-	?
Cc1ccc(-c2cc(C(=O)NCc3cccnc3)c3c(c2)ncn3C)cn1	-	100µM	-	-
CCOc1ccc(NC(=O)c2cc(-c3ccc[nH]3)n[nH]2)cc1	-	-	-	7.1µM
Cc1nn(-c2ccc(C(F)(F)F)cc2)c(C)c1[C@@H]1C=C[C@@H](NC(=O)NC2CCCCC2)C1	?	?	-	-
COc1ccc(F)cc1-c1ccc(CN2CCCCC2C(=O)NCc2cccs2)cc1 (stereo not given)	?	12.6µM	.	.
CC(C)CNC(=O)C(C)(C)Oc1nn(C(C)C)c2ccc(CN3CCOCC3)cc12	?	?	-	-
Cc1cccc(CC(=O)N2CCC(Cc3nc(-c4ccccc4)no3)CC2)c1	?	?	-	-
COc1ccccc1-c1ccc(C(=O)N2CCC(C(=O)N3CCCC3)CC2)cc1	?	-	.	.
Cc1cccc(-c2cccc(CN3CCC(N[S+](=O)([O-])c4cccc(C(F)(F)F)c4)CC3)c2)c1	?	11.2µM	.	.
COc1ccc(-c2cnc3[nH]cc(CC(=O)NC4CCC(O)CC4)c3c2)cc1 (stereo not given)	?	25µM	-	-
Cc1cc(C)c(CNC(=O)c2nc(-c3ccccc3O)cc3c2ccn3C(C)C)c(=O)[nH]1	?	?	-	-
COc1ccc(Nc2cnc3ccc(-c4ccccc4OC)nn23)cc1	79.4µM	?	-	?
O=C(NCc1ccccc1F)N1C[C@@H](CN2CCCCC2)[C@@H](CO)C1	-	-	-	-
CCCN1CCC(N2C[C@@H](CO)[C@H](c3nc(COC)no3)C2)CC1	-	-	-	-
Cc1ccc(C2Cn3cnc(C(=O)N4CCC(C(=O)NCc5ccccc5Cl)CC4)c3CO2)cc1 (stereo not given)	?	-	-	35µM
COc1ccc(Cn2c(=O)c(C(=O)N3CCN(C(=O)c4ccccc4)CC3)nc3cccnc32)cc1	-	-	.	.
Cc1nn(C)c(C)c1CN(Cc1cnc(N2CCCCC2)nc1)C1CC1	25µM	?	13µM	?
Cn1cccc1CN1CCC(N2C(=O)C(OCC3CC3)C23CCCCC3)CC1 (stereo not given)	45µM	?	-	-
CC(=O)Nc1cccc(-c2nc(-c3c(C)noc3C)cc3cc(C)oc23)c1	79.4µM	39.8µM	-	-
COc1ccccc1-c1cccc(C(=O)N2CCN(C(=O)c3ccccc3)CC2)c1	?	-	.	.
CCOc1ccccc1CN1CCO[C@@H](COC)[C@@H]1c1ccccc1	40µM	-	.	.
SMILES	HEK cytotox	NIH3T3 tox	hNpr1 antagonist	FLuc inh
C=CCO[C@@H]1CCN2C(=O)c3cc(-c4ccccc4)ccc3NC(=O)[C@H]12	-	-	-	-
COc1ccc(-c2cc(C(=O)NC3CCC3)c3cnn(C)c3n2)cc1	-	-	.	.
Cc1ccc(CN(C)Cc2ccc(-c3ccccc3)cc2)cc1	?	?	-	-
COc1cccc(-c2nccc3c(=O)cc(N4CCOCC4)oc23)c1	?	20µM	-	-
O=C(O)c1cccc(C2CCCN(C(=O)c3ccccc3-n3cccn3)C2)c1 (stereo not given)	-	-	-	-
CCn1cnnc1CC1CCCN(S(=O)(=O)c2ccc(OC)cc2)C1 (stereo not given)	-	-	.	.
c1ccc(-n2cnnc2CC2CCNCC2)cc1	-	-	-	-
CC(=O)N1CCn2cc(C(=O)NCc3ccc(Cl)nc3)nc2C1	-	-	.	.
CCn1nccc1C(=O)N1CCCC2(C=Cc3ccccc3O2)CC1 (stereo not given)	?	?	?	-
COc1ccccc1C(=O)N1CC(Oc2cccc(-c3nc(-c4ccccc4)no3)c2)C1	45µM	32µM	-	7.9µM
CC1(C(=O)NCc2ccncc2)CCc2cnc(NCc3ccccc3)nc21 (stereo not given)	-	45µM	-	-
O=C(NCc1ccc(F)cc1)c1nc2sccn2c1-c1ccc(C(F)(F)F)cc1	?	14.1µM	.	.
OC[C@@H]1CNC[C@H]1C1CCN(Cc2ccc(F)c(Br)c2)CC1	?	35µM	-	-
CNc1ccc(C(=O)N2CCC(CCn3cccn3)CC2)cn1	-	-	-	-
Cc1cc2cc(-c3c(C)noc3C)nc(Nc3ccc(F)cc3)c2o1	?	?	-	-
COc1ccccc1NC(=O)N1CCc2cc(OC)c(OC)cc2C1CNC(=O)C(C)C (stereo not given)	-	-	-	-
COc1ccc(OC)c(NC(=O)CC2CCCCN(C)C2=O)c1 (stereo not given)	-	-	-	-
CCc1nc2c(c(-c3ccc(O)cc3)n1)CCN(Cc1ccc(OC(F)(F)F)cc1)CC2	?	?	-	-
O=[S+]([O-])(c1cccs1)N1CCCN(c2nc3ncccc3o2)CC1	-	-	-	-
O=C1c2cnc(-c3cc4ccccc4o3)nc2OCCN1c1ccccc1	-	-	0.28µM	0.01µM
Cc1nn(-c2ccccc2)c2c1C(C)N(C1CCCN(C(=O)c3ccccc3Cl)C1)C2=O (stereo not given)	40µM	?	.	.
CN1C[C@@H](NC(=O)c2ccc(C#N)cc2)C[C@H]1c1nc(-c2cncnc2)no1	?	-	-	45µM
COc1ccccc1CN1CCNc2cnc(Nc3ccccc3)cc2C1	89µM	?	-	-
O=C(NC1CC1)c1cc2n(n1)CC(c1ccc3c(c1)OCO3)OC2 (stereo not given)	-	?	-	-
CCc1nc(NC(c2ccccc2)c2ccco2)c2cnn(C)c2n1 (stereo not given)	40µM	?	-	-
COc1cccc(-c2cc(C(=O)NCc3ccccn3)c3cnn(C)c3n2)c1	79µM	?	.	.
O=C(c1ccc(Cl)nc1)N1CCC2(CC1)CC(c1cccc(C(F)(F)F)c1)=NO2	35µM!	?	.	.
O=C(Nc1cc(F)ccc1Cl)c1cc2n(n1)CC(c1ccc3c(c1)OCO3)OC2 (stereo not given)	?	-	-	?
O=[S+]([O-])(c1cccs1)N1CCC2(CC1)CC(Cc1ccccc1)=NO2	45µM	?	-	-
